# Source: PubChem BioAssay (National Center for Advancing Translational Sciences (NCATS))
# HP1b binding inh: HP1-beta chromodomain-methylated histone interaction inhibition | P83916 | AlphaScreen HP1-beta / biotin-H3K9me3 peptide binding | Potency, µM (doses to about 114 µM), inactives show at the top dose activity change, negative = inhibition, most hits filed as inhibitors | 0.56% of 390,000 active; note: nearly all actives have a fitted effect of over 70% in size
#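 HP1-beta protein (50 nM final) preincubated 30 min at room temperature with biotinylated H3(1-18)K9me3 peptide (50 nM) in PBS pH 7.4, 0.01% Tween-20, then compound added for 30 min. AlphaScreen streptavidin donor/nickel chelate acceptor beads (10 ug/mL final), 30 min dark, luminescence read.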
# JMJD2A Tudor inh: JMJD2A Tudor domain (human) inhibition; AID 504339; AlphaScreen JMJD2A-Tudor / H3K4me3 peptide binding; O75164; Potency, µM (doses to about 114 µM), for inactives: at the top dose activity change, negative = inhibition, actives largely listed as inhibitors; 4.4% of 390,000 active; note: % is set by controls: 0 for no effect and ±100 for the full control effect; nearly all actives have a fitted effect of over 50% in size
# VDR inh: blocks the human vitamin D receptor; AID 504847; 0.93% of 400,000 active; Potency, µM, for the others: max response, negative = inhibition, most hits filed as inhibitors; VDR-SRC2-3 peptide fluorescence polarization, 2 h; note: % is set by controls: 0 for no effect and ±100 for the full control effect
# Target sequence (P11473 whole entry, looked up): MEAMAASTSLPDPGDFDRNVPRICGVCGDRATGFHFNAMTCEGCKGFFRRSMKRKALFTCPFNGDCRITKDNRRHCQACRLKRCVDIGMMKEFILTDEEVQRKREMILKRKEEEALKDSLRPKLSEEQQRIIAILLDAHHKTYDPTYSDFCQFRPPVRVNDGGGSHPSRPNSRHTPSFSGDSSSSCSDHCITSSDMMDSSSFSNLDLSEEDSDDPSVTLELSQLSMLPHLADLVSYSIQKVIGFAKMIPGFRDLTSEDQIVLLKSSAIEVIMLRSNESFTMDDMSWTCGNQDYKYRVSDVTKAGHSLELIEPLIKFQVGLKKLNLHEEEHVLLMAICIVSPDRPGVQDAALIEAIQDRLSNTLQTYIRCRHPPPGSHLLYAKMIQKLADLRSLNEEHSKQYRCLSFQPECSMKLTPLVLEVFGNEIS
#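 The screen uses fluorescence polarization to detect compounds that interfere with recruitment of the SRC2-3 coactivator peptide to VDR; plates are read after 2 h at room temperature.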
# PLK1 PBD inh: PLK1 (human) polo-box domain binding inhibition; Plk1 PBD binding of FITC phosphopeptide, fluorescence polarization; P53350; 2.8% of 360,000 active; Potency, µM, for inactives: max response, negative = inhibition, hits mostly inhibitors; note: series mostly up to about 57 µM; % is set by controls: 0 for no effect and ±100 for the full control effect; nearly all actives have a fitted effect of over 65% in size
# G9a block: G9a (human) methyltransferase inhibition | Q96KQ7 | G9a H3K9 monomethylation, AlphaScreen, 2 h | Potency, µM (doses to about 102 µM), for inactives: at the highest dose activity, negative = inhibition, usual class: inhibitors | 8.8% of 350,000 active | AID 504332; note: % is set by controls: 0 for no effect and ±100 for the full control effect; nearly all actives have a fitted effect of over 75% in size
# Target sequence (Q96KQ7 913-1193 limits assumed): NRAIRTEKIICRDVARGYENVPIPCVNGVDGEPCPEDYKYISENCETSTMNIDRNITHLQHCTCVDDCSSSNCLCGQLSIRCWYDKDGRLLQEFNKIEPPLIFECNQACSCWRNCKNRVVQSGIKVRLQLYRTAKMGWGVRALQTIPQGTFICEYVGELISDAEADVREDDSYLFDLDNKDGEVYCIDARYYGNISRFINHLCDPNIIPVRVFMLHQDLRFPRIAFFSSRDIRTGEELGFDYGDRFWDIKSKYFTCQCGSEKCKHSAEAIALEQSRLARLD
#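 Chemiluminescent proximity detection of H3K9 monomethylation, read after 10 min bead incubation in the dark. Reaction: 20 nM G9a, 500 nM biotin-H3K9 peptide, 20 uM SAM cofactor, 2 h, room temperature, following 15 min enzyme-compound preincubation.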
# BAZ2B inh: inhibitors of human BAZ2B bromodomain. AlphaScreen BAZ2B-H3K14Ac peptide displacement. 4.4% of 360,000 active. AID 504333. Q9UIF8. Potency, µM (highest dose often 114 µM), for the others: at the highest dose activity change, negative = inhibition, most hits filed as inhibitors; note: % is set by controls: 0 for no effect and ±100 for the full control effect; nearly all actives have a fitted effect of over 60% in size
#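 Inhibition is scored as reduced AlphaScreen emission. The BAZ2B/b-H3(5-23)K14Ac complex (50 nM each) in PBS pH 7.4, 0.01% Tween-20 meets compound (up to 110 uM) for 30 min at RT before bead addition.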
# An asterisk follows results filed as active; ? = inconclusive; · = no result given; ! = not active in a repeat; [ ] = remark or other dose. Sampled rows, rich in hits. Any-hit rate of the full collection: about 11%. Calls come from the whole dose curve; as a rule, active = well fitted curve in the direction sought with a large enough effect; inconclusive = small, poorly fitted or top-dose-only effect, or another doubt; inactive = no such curve, though single readings can be large; an effect the other way counts as inactive or inconclusive. Potency is the fitted concentration of half-maximal effect.
SMILES,HP1b binding inh,JMJD2A Tudor inh,VDR inh,PLK1 PBD inh,G9a block,BAZ2B inh
Cc1ccc(NC(=O)C2CCCN(S(=O)(=O)c3cccc4nsnc34)C2)cc1C (stereo not drawn),30%,-8%,-15%,·,3%[59 µM],·
Nc1sc2c(c1C(=O)NC1CC1)CCCC2,?,?,79µM*,19µM*,·,·
Cc1ccc(N2C(=O)CS(=O)(=O)C23C(=O)N(Cc2ccccc2C)c2ccccc23)cc1Cl (stereo not drawn),3%,-25%,5%,·,?,-2%[57.1 µM]
CCn1c(SCC(=O)Nc2ccc3c(c2)oc2ccccc23)nnc1-c1ccc(N)cc1,-14%,?,25%,3%,?,-31%
COc1ccc(-n2c(COc3ccc(C)cc3)nnc2SCC(N)=O)cc1,34%,-16%,-8%,-2%,32µM*,0%
CN(C)Cc1csc(NC(=O)Nc2ccccc2Oc2ccccc2)n1,·,·,·,6%,·,·
Cc1c(C(=O)N2CCCCC2)c(S(=O)(=O)NCc2ccccc2Cl)c(C)n1C,-5%,?,?,27µM*,17%,-19%[57.1 µM]
Cc1cccc(NC(=O)c2ccc(C(=O)c3ccccc3)cc2)n1,42%,0%,-25%,-3%,7.9µM*,2%
CCOC(=O)N1CCN(S(=O)(=O)c2ccc(C(=O)NNc3nc4c(C)cc(C)cc4s3)cc2)CC1,5%,?,6%,-9%,45µM*,-11%
O=C(Nc1ccccc1)Nc1ncc([N+](=O)[O-])s1,-1%[57 µM],-31%,-6%,?,45µM*,?
CN(C)S(=O)(=O)c1cccc(NC(=S)NCc2ccco2)c1,18%,-34%,-15%,6%,45µM*,·
CCOC(=O)c1c(S(=O)(=O)N2CCCC(C(=O)N3CCN(c4ccccc4)CC3)C2)c(C)n(C)c1C (stereo not drawn),-11%,?,7%,·,-2%[59 µM],-30%
COc1ccc2nc(-c3ccc(N(C)C)cc3)sc2c1,·,-10%,·,·,·,·
Cc1ccc(OCCNC(=O)Cc2ccc(F)cc2)cc1,43%,4%,0%,-1%,11%,-6%
Cc1ccc(NC(=O)CSc2nc(-c3ccc(C(C)(C)C)cc3)nc3cc(=O)[nH]n23)cc1C,25%,-1%,16%,·,18%[59 µM],-4%
CC(=O)Nc1ccc2nc(SCC(=O)NCCOc3ccccc3)sc2c1,9%,?,?,3.4µM*,11%[59 µM],?
Cc1ccc2nc(N3CCC(C(=O)N4CCN(c5cccc(Cl)c5)CC4)CC3)[nH]c2c1,0%[57 µM],56µM*,1%,·,-36%[59 µM],71µM*
Cc1ccc(N2C(=O)C3C4C=CC(CNC(=S)N5CCN(c6cccc(C)c6)C(C)C5)(O4)C3C2=O)cc1 (stereo not drawn),25µM*,18µM*,?,-13%,2µM*,-2%
O=C(O)Cc1ccc(O)c(O)c1,?,56µM*,-2%,-8%,0.24µM*,-8%
COc1ccccc1Cc1nc2ccccc2nc1SCC(=O)Nc1c(C)cccc1C,22%[57 µM],-14%,-16%,·,58%[59 µM],16%
COc1ccc(O)c(/C=N/NC(=O)c2ccc(OCc3cccc(Br)c3)cc2)c1,19%,35µM*,-1%,-3%,35%[2.33 µM],?
COc1cccc(CN2CCN(c3ncccn3)CC2)c1OC,?,28µM*,-13%,5%,?,50µM*
O=C(Cc1ccc(F)cc1)NCCc1csc2nc(-c3ccccc3F)nn12,20%[57 µM],5%,-9%,·,1%[59 µM],5%
CC[C@]12CCCN3CCc4c(n(c5ccccc45)[C@](O)(C(=O)OC)C1)[C@@H]32,22%,-3%,0%,-8%,2%[12.7 µM],26%
COc1ccccc1-c1nn2c(-c3ccccc3Cl)nnc2s1,·,·,·,·,?,-4%
SMILES,HP1b binding inh,JMJD2A Tudor inh,VDR inh,PLK1 PBD inh,G9a block,BAZ2B inh
C[n+]1cnn2c1SCC1(COC1)C2,4%,25µM*,1%,8%,35µM*,-2%
O=C(CN1CCN(S(=O)(=O)c2ccc(Cl)s2)CC1)N1CCOCC1,33%,-1%,1%,2%,-33%,0%
O=C(Oc1ccc(C(=S)N2CCOCC2)cc1)c1ccc(Br)cc1,49%,-3%,-7%,1%,-6%[59 µM],-6%
O=C(OCC(=O)c1ccc(Cl)s1)c1cnccn1,0%,-29%,3%,-11%,35µM*,?
Cc1ccc(S(=O)(=O)/N=C2/NC(=O)/C(=C/c3cc([N+](=O)[O-])ccc3O)S2)cc1,16%,-32%,?,4%,11µM*,-29%
CC1CCC(=NNS(=O)(=O)c2ccc([N+](=O)[O-])cc2)CC1 (stereo not drawn),0%,-15%,-9%,-13%,·,·
COc1cc2c(OC(C)=O)c3c(c(-c4ccc5c(c4)OCO5)c2cc1OC)C(=O)OC3,?,89µM*!,-22%,-5%,-10%[59 µM],-5%
O=C1OC(c2cccs2)=N/C1=C/c1ccc(-c2cccc(C(=O)O)c2)o1,?,50µM*,79µM*,19%,7.9µM*,25µM*
COc1ccc(C(=O)N(Cc2ccccc2)Cc2cccs2)c(O)c1,·,-34%,·,·,·,·
COc1cc2ccccc2cc1C(=O)NC(=S)Nc1nnn(C)n1,29%,-25%,-8%,-10%,30%[59 µM],-3%
O=C(CS(=O)c1ccccc1[N+](=O)[O-])Oc1ccc(Br)cc1 (stereo not drawn),29%,-18%,?,-14%,·,?
CCc1ccc(OCC(=O)Nc2c(C(=O)c3ccc(Br)cc3)oc3ccccc23)cc1,44%,8%,-14%,·,9%[59 µM],3%
Cn1c(=O)c2sccc2n2c(CCCC(=O)NCc3cccnc3)nnc12,30%,-6%,-11%,-20%,-8%,0%
COc1ccc(C2c3c(n(CCc4ccccc4)cnc3=N)Oc3ccc4ccccc4c32)cc1OC (stereo not drawn),·,56µM*,·,·,·,·
O=C(CC1Nc2ccccc2NC1=O)NCCCN1CCCCCC1 (stereo not drawn),14%,32µM*,-21%,-8%,-15%[59 µM],-29%
COc1cc(C(=O)Nc2ccc(N(C)C)cc2)cc(OC)c1OC,-5%,?,12%,-1%,45µM*,?
O=S(=O)(c1ccc2oc(=S)[nH]c2c1)N1CCCCC1,14%,-18%,-4%,-23%,45µM*,-1%
CCOC(=O)C1CCCN(C(=O)COc2ccc(N(C)S(=O)(=O)c3ccc(F)cc3)cc2)C1 (stereo not drawn),40%,2%,-10%,0%,-28%,9%
O=C(/C=C/c1ccco1)NC(=S)Nc1ccccc1O,?,-8%[11.4 µM],8%,-29%,32µM*,40µM*
O=C(Nc1nc2ccc(F)cc2s1)C1CC(=O)N(c2ccc3c(c2)OCCO3)C1 (stereo not drawn),12%,-12%,-6%,2%,-42%[2.33 µM],-10%
O=C(CN1CCCCCC1)NC(c1ccccc1)c1ccccc1,?,22µM*,-13%,-6%,7.9µM*,79µM*
